Compound activity: PubChem BioAssay, National Center for Advancing Translational Sciences (NCATS)
In the library only some 2.4% were active in any assay of this set; here they are far more common.
Pol kappa inh = blocks human DNA polymerase kappa activity. purified Pol kappa, fluorescent DNA synthesis assay, 10 min. Potency, µM (titrated, usually from 107 µM), for the others: at the top dose activity, negative = inhibition, actives largely listed as inhibitors. 0.53% of 400,000 active. AID 588579; also: % is scaled to controls: 0 for no effect and ±100 for the full control effect
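Enzyme at 10 nM met test compounds for 15 min at room temperature. Substrate addition (50 nM final) began the reaction, which was monitored by fluorescence at 0 and 10 min.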
Pol iota inh = DNA polymerase iota (human) inhibition; Q9UNA4; Pol iota fluorescent replication assay, 10 min; Potency, µM (titrated, usually from 115 µM), without a hit: top-dose activity, negative = inhibition, hits mostly inhibitors; 1% of 390,000 active; AID 588590
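Fluorescent replication assay read twice, at 0 min and 10 min after adding 50 nM (final) substrate. Enzyme (10 nM) and compounds were first incubated 15 min at room temperature; enzyme-free buffer wells were negative controls.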
POLH inh = blocks human DNA polymerase eta activity; recombinant Pol eta, fluorescent DNA replication assay; Q9Y253; AID 588591; Potency, µM (doses to about 114 µM), without a hit: at the top dose activity change, negative = inhibition, hits mostly inhibitors; 1.2% of 390,000 active; also: % is scaled to controls: 0 for no effect and ±100 for the full control effect
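Pol eta (10 nM) was preincubated with compounds for 15 min at room temperature, after which fluorescent replication substrate (50 nM final) was added to start the reaction. Fluorescence was read kinetically at 0 and 10 min.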
FEN1 inhibitor = human FEN1 inhibition | P39748 | Recombinant FEN1 flap cleavage, fluorescence, 15 min | Potency, µM (top dose mostly 114 µM), for the others: at the highest dose activity change, negative = inhibition, actives largely listed as inhibitors | 0.35% of 390,000 active | AID 588795; also: % is scaled to controls: 0 for no effect and ±100 for the full control effect; nearly all actives have a fitted effect of over 65% in size
Target sequence (P39748 whole entry, looked up): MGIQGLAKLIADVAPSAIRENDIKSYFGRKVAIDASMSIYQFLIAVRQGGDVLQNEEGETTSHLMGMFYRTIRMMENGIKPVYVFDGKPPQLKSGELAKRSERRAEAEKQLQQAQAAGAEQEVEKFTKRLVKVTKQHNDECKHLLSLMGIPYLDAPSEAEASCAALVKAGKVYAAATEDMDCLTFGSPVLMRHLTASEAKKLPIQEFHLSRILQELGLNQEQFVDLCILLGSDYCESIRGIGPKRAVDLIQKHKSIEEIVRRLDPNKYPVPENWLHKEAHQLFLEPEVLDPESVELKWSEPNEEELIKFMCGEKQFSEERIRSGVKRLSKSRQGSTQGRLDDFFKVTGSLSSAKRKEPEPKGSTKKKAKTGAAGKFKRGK
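Enzyme 10 nM, 15 min RT preincubation with compound; start with substrate 50 nM final; reads at 0 and 15 min; qHTS titration, four-parameter Hill fit.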
WRN helicase inh = WRN helicase (human) inhibition; Q14191; WRN helicase unwinding, fluorescent forked duplex, kinetic; Potency, µM (top dose mostly 114 µM), without a hit: at the highest dose activity change, negative = inhibition, usual class: inhibitors; 0.46% of 360,000 active; AID 651768; also: % is scaled to controls: 0 for no effect and ±100 for the full control effect; nearly all actives have a fitted effect of over 55% in size
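Primary qHTS, 1536-well format. 20 nM WRN + compound, 15 min RT; start with 100 nM forked fluorophore/quencher duplex, 2 mM ATP (final); kinetic read ex 525/em 598 nm.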
POLB inh = blocks human DNA polymerase beta activity | Pol beta primer extension/strand displacement, fluorescence kinetic | P06746 | Potency, µM (top dose mostly 114 µM), for the others: at the highest dose activity change, negative = inhibition, hits mostly inhibitors | 1.3% of 340,000 active; also: % is scaled to controls: 0 for no effect and ±100 for the full control effect
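Human Pol beta at 10 nM; strand-displacement substrate 50 nM final. Compound exposure 15 min at room temperature before start, reaction 10 min at room temperature.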
An asterisk follows results filed as active; ? = inconclusive; . = no result given; [ ] = remark or other dose. Calls follow the shape of the dose curve; as a rule, active = well fitted curve in the direction sought with a large enough effect; inconclusive = small, poorly fitted or top-dose-only effect, or another doubt; inactive = no such curve, though single readings can be large; an effect the other way counts as inactive or inconclusive. Potency is read from the fitted curve at half-maximal effect.

SMILES	Pol kappa inh	Pol iota inh	POLH inh	FEN1 inhibitor	WRN helicase inh	POLB inh
Cc1ccc(NC(=O)NNC(=O)c2cc3ccccc3cc2O)cc1	-17%	-24%	-12%	-5%	-5%	?
Cc1cc(C(=O)COc2cccc3cccnc23)c(C)n1C	-12%	8%	?	-8%	6%	11µM*
CC(=O)N1CCc2c(sc(NC(=O)CSc3ccccc3)c2-c2nc3ccccc3s2)C1	-12%[60.1 µM]	?	?	7%	.	4%
COc1ccc(NC(=O)COc2ccc(/C=C/c3cccc[n+]3C)cc2OC)cc1	?	45µM*	-14%	11%	-1%[11.6 µM]	11µM*
CCNc1nc(NCC)n2c(SCC(=O)Nc3ccc(CC)cc3)nnc2n1	-16%	65%	3%	2%	?	.
O=C1OC(c2ccco2)=N/C1=C\c1ccc(-c2cccc(C(F)(F)F)c2)o1	-29%	2%	79µM*	13%	?	-1%
CCn1c(CN2CCCCC2)nc2cc(NC(=O)c3ccc([N+](=O)[O-])cc3)ccc21	-8%	-15%	-1%	3%	.	-6%
OC(C[n+]1c(Cl)ccc2ccccc21)c1ccccc1 (configuration not stated)	2%	?	.	13%	.	.
CCOc1ccc(NC(=O)NNC(=O)c2ccc(CC)s2)cc1	-17%	?	-8%	-13%	0%[11.6 µM]	79µM*
O=C(COC(=O)c1cccc(S(=O)(=O)N2CCc3ccccc3C2)c1)NCc1ccco1	-23%	-15%	-10%	-7%	-7%	18µM*
Cc1ccc(C)c(S(=O)(=O)c2cn(C)c3cc(N4CCCCC4C)c(F)cc3c2=O)c1 (configuration not stated)	-11%	46%	-15%	4%	.	10%
Cc1c(CN2CCCC(C)C2)c(O)n(CCO)c(=O)c1C#N (configuration not stated)	-4%	108%	-13%	4%	-23%	?
O=C(O)c1cc(NS(=O)(=O)c2ccc3ccccc3c2)ccc1O	-7%	?	2%	17%	-3%	-13%
CCOc1ccc(NC(=O)CN2CCCN(Cc3cc(C)ccc3C)S2(=O)=O)cc1	?	89µM*	-11%	?	.	-19%
O=C(CSc1nn(-c2ccc(F)cc2)c(=S)s1)NC(=O)NCc1ccco1	-4%	?	2%	5%	-14%	45µM*
Cc1ccc(Nc2sc(C(=O)c3ccccc3)c(N)c2S(=O)(=O)c2ccccc2)c(C)c1	-8%	11%	-14%	4%	.	23%
CCC(=O)Nc1cccc(C(=O)/C=C/c2cc(Br)ccc2OC)c1	-8%	56µM*	?	-20%	-9%[11.6 µM]	3%
O=C(COC(=O)c1ccc([N+](=O)[O-])s1)NCCc1ccccc1	?	56µM*	?	?	28%	.
NS(=O)(=O)c1ccc(CCNC(=O)c2cc(-c3ccco3)nc3ccccc23)cc1	-20%	-20%	?	-3%	-11%	.
CCOC(=O)C1CCN(C(=O)c2c(C)nn(-c3ccc(F)cc3)c2-n2cccc2)CC1	-19%	31%	-12%	-1%	.	-23%
CCCCN(C(=O)CN1CC(C)OC(C)C1)c1c(N)n(CC(C)C)c(=O)[nH]c1=O (configuration not stated)	-5%	11%	-11%	5%	-4%	-1%[57.1 µM]
NC(=S)n1[nH]c(-c2ccc([N+](=O)[O-])cc2)c(N=Nc2cccc(Cl)c2)c1=O	?	20µM*	40µM*	50µM*	-11%	?
CN1C(=O)S/C(=C\c2ccccc2OCc2ccc(C(=O)O)cc2)C1=O	-7%	19%	?	7%	-12%	-1%
O=C(CSc1nccn1-c1ccccc1)c1ccc(Cl)cc1	-2%	-4%	-14%	6%	-3%	6%
O=c1[nH]c(/C=C/c2ccccc2Cl)c([N+](=O)[O-])c(=O)[nH]1	-27%	?	28µM*	13%	-35%	-8%
SMILES	Pol kappa inh	Pol iota inh	POLH inh	FEN1 inhibitor	WRN helicase inh	POLB inh
N#Cc1c(-c2cccs2)nc(SCc2ccc(Cl)cc2)[nH]c1=O	-5%	?	89µM*	-24%	?	56µM*
COc1cc(/C=N/Nc2nncn2N)ccc1OCc1c(C)no[n+]1[O-]	-29%	7.1µM*	-7%	-10%	-2%[11.6 µM]	4%
NC(=O)c1ccsc1NC(=O)CSc1nnc2ccccn12	-21%	?	?	16%	-7%[11.6 µM]	25µM*
CCNc1cc(N2CCN(C3CCCCC3)CC2)c2noc3c2c1C(=O)c1ccccc1-3	-9%	42%	5%	6%	.	17%
Cc1ccc(S(=O)(=O)c2c(N)n(CCCN(C)C)c3nc4ccccc4nc23)cc1	-7%	-3%	-14%	11%	-4%	0%
c1ccc(-c2ccc(-c3nc(-c4ccccn4)no3)cc2)cc1	0%	6%	-19%	-1%	-3%	1%
COc1ccccc1NC(=O)CCSCCC(=O)Nc1ccccc1OC	-23%	-12%	?	-9%	-13%	56µM*
O=c1[nH]c2cnccc2n1-c1ccccc1	-17%	13%	-13%	7%	9%	29%
COc1ccc(CN(Cc2ccccc2)C(C)=O)cc1COc1ccc(NC(C)=O)cc1	2%	0%	.	11%	.	.
CCOc1ccc(N2CSC3=C(C#N)C(c4ccco4)CC(=O)N3C2)cc1 (configuration not stated)	0%	13%	1%	-4%	5%	25µM*
COc1ccc(NC(=O)CCS(=O)(=O)c2cc3c4c(c2)CCN4C(=O)CC3)cc1OC	2%	10%	-1%	23%	.	-3%
CCOC(=O)C1CCN(C(=O)Cn2ncc3c4ccccc4n(Cc4ccc(F)cc4)c3c2=O)CC1	-7%	-3%	1%	9%	.	-3%
C=C(CN(C)C)C(=O)c1cc(C)ccc1C	-19%	?	?	-4%	22µM*	.
CC1(C)OB(c2cnc(C#N)nc2)OC1(C)C	-8%	-21%	.	18%	.	.
O=C(O)c1cc2cc(S(=O)(=O)O)ccc2cc1O	-8%	-11%	-1%	-5%	1%	.
O=C(C[n+]1csc2ccccc21)c1ccc(I)cc1	-6%	-6%	.	-13%	.	.
O=C(CSC(=S)N1CCCC1)c1cc(Br)cc(Br)c1O	?	?	?	-15%	56µM*	50µM*
Cc1cc(C=O)cc(C)c1[N+](=O)[O-]	16%	1%	.	8%	.	.
Cc1ccccc1-c1nc2scc(CCNS(=O)(=O)c3ccccc3)n2n1	-15%[60.1 µM]	-8%	-6%	-17%	.	-29%
CCOC(=O)CNC(=O)c1cc2c(=O)n3cccc(C)c3nc2n1C	-20%	33%	-5%	24%	.	71µM*
CCc1ccccc1NC(=O)c1sc(-n2nc(C)c(Cc3ccccc3)c2C)nc1C	9%	13%	-25%	3%	.	-14%
Cc1cc(C(=O)NNS(=O)(=O)c2cc(C(=O)O)ccc2Cl)c(C)n1-c1ccccc1	?	?	22µM*	9%	-15%	.
CCOC(=O)c1cc(-c2ccc(F)cc2)n(CCC(=O)Nc2nc3ccc(OC)cc3s2)c1C	-15%[60.1 µM]	-20%	-13%	?	.	-22%
Oc1cccc(C=NCc2ccccc2)c1O	14µM*	7.9µM*	?	?	40µM*	3.5µM*
CC(/C=N/NC(=O)c1ccc2nc(C)[nH]c2c1)=C\c1ccccc1	-1%	-5%	?	5%	-33%[57.1 µM]	28µM*
O=C(COC(=O)/C=C/c1ccco1)Nc1ccccc1	-32%	?	?	16%	2%[11.6 µM]	22µM*
Cc1cc(C)nc(SCCc2ccncc2)n1	2%	22µM*	-11%	-3%	0%	-2%
Cc1cc(NC(=O)c2ccc([N+](=O)[O-])o2)ccc1NC(=O)c1ccco1	-27%	?	?	-18%	-9%	?
